Screening data as filed in PubChem BioAssay.
An excerpt weighted towards active compounds, which were near 3.2% of everything screened.
TMEM16A inh: inhibitors of mouse TMEM16A calcium-activated chloride channel. Q8BHY3. HEK293 TMEM16A/YFP iodide influx fluorescence, ionomycin. normalized B-score (activity score, 25-100; higher = stronger inhibition) at 10 µM. hit rate 1.2% among 310,000;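 active = ratio plate-corrected score three or more library SD toward inhibition, starting fluorescence score within five deviations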;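 also: score derived from kinetic fluorescence span divided by baseline fluorescence per well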
CHT block: human CHT choline transport inhibition; Q9GZV3; CHT-expressing cells, membrane potential dye, choline response; active compounds read low; B-score at 10 µM; hit rate 0.86% among 310,000;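 active = B-score over 3 SD under the library average, and starting fluorescence ratio not unusually high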;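 also: choline stimulus applied at its EC90 after an EC20 pre-addition; B-score computed on integrated fluorescence ratio after choline addition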
ANO1 activ: activators or potentiators of mouse TMEM16A chloride channel; AID 623877; B-score at 10 µM; HEK293 TMEM16A/YFP-H148Q/I152L, iodide quench fluorescence; active compounds read low; hit rate 0.3% among 340,000;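 active = fluorescence-ratio B-score plate-corrected deviation score at least 3 library SD below zero, with starting fluorescence score within 5 deviations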;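 also: channel opened by trigger with iodide after compound preincubation; score built on the fluorescence ratio of max minus min over baseline; more negative score means more quench and so TMEM16A activation or potentiation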
Kir21 inh: blocks the mouse Kir2.1 inward-rectifier potassium channel; HEK293-Kir2.1, FluxOR thallium flux fluorescence; active compounds read low; B-score at 10 µM; hit rate 0.85% among 310,000;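 active = fluorescence ratio B-score at or below minus 3 SD of library scores, with starting-brightness B-score within 2 SD, cut at about -4.2 in these data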;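 also: channel flux triggered by added potassium and thallium sulfate stimulus; B-score of peak minus minimum fluorescence over baseline after thallium stimulus; more negative B-score means stronger Kir2.1 block with less thallium influx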
Target sequence (P35561 whole entry, looked up): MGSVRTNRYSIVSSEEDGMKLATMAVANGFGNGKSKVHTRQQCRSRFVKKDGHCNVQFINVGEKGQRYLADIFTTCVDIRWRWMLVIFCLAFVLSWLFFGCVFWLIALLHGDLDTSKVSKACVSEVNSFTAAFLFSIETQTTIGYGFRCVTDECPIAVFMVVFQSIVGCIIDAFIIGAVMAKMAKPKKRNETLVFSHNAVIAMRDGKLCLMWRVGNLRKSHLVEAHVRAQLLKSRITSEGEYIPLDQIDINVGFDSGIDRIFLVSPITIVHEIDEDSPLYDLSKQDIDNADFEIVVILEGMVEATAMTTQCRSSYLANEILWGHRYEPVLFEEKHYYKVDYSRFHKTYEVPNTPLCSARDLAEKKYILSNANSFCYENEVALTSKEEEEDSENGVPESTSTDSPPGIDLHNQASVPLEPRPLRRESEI
CHT PAM: allosteric activators of human choline transporter CHT | B-score at 10 µM | Q9GZV3 | hit rate 0.49% among 310,000 | CHT-expressing cells, membrane potential dye, choline EC20; active compounds read high; LV-AA mutant CHT in HEK293 cells | AID 488977;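 active = initial fluorescence not abnormally high and integrated response B-score, plate-corrected, over 3 SD above library mean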
Rce1 inh: blocks yeast Ras-converting enzyme. yeast membranes, quenched prenylated peptide cleavage fluorescence. calls only. hit rate 0.27% among 290,000. AID 2563. Q03530;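 active = fall in fluorescence gain of 50% or more versus controls, with final raw signal at or below 3038400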;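 also: plate controls were neutral control wells for no effect and wells lacking membranes for full effect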
hERG ctr: counter-screen for Kir2.1 inhibitors: effect on human hERG; shares compounds with Kir21 inh; hERG-expressing cells, thallium flux; inhibition, % at 10 µM; hit rate 20% among 320; AID 2236;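 also: host cells are CHO cells stably expressing hERG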
KCNK9 inh: tests whether Kir2.1 inhibitors also affect human KCNK9. shares compounds with Kir21 inh. KCNK9-expressing cells, ion flux inhibition. inhibition, % at 10 µM. hit rate 5% among 320
Kir2-1 patch inh: blocks mouse Kir2.1 current in automated electrophysiology; AID 463252; inhibition, % at 25 µM; hit rate 71% among 320; Kir2.1 cells, automated patch-clamp current inhibition; shares compounds with Kir21 inh
* hit, by the source's call; i = inactive; nt = no result shown; + = active, no number. Unless noted, no rule for the calls is given here.

SMILES	TMEM16A inh	CHT block	ANO1 activ	Kir21 inh	CHT PAM	Rce1 inh	hERG ctr	KCNK9 inh	Kir2-1 patch inh
CCN(c1cccc(C)c1)S(=O)(=O)c1ccc2c(c1)NC(=O)CS2	i	i	i	-5.9*	i	i	i	i	i
CN(CC(=O)Nc1c(Cl)cccc1Cl)C(=O)c1ccc2ccccc2n1	nt	nt	i	nt	nt	nt	nt	nt	nt
C=CCSc1nnc(NC(=O)CCN2C(=O)C3CC=CCC3C2=O)s1 (stereo not drawn)	nt	nt	i	nt	nt	nt	nt	nt	nt
O=C(O)c1cnn(-c2nc(-c3ccc(Cl)c(Cl)c3)cs2)c1C(F)(F)F	i	i	i	3	i	i	i	i	i
Nc1cc(N)nc(SCC(=O)Nc2ccc3c(c2)OCO3)n1	i	i	i	-0.74	i	i	nt	nt	nt
OC1CCCN(Cc2ccc3ccc4cccc5ccc2c3c45)C1 (stereo not drawn)	i	i	i	-5.8*	i	i	48%*	i	i
CCN(c1ccccc1)S(=O)(=O)c1ccc2c(c1)C(C)(C)C(=O)N2C	i	i	i	0.7	i	i	nt	nt	nt
C=CCn1c(SCc2cccc(C#N)c2)nnc1-c1ccccc1O	i	i	i	-5.9*	i	i	i	i	24%*
COC(=O)c1c(NC(=O)COC(=O)CC(NC(C)=O)c2ccccc2)sc(C)c1C (stereo not drawn)	i	i	i	-1.6	i	i	nt	nt	nt
CCNC(=S)NNC(=O)c1cc(-c2ccc(OC)cc2)nc2ccccc12	i	i	i	-0.7	i	i	nt	nt	nt
COc1ccc(C(=O)NNC(=S)NC(=O)c2cccs2)cc1	i	i	i	0.69	i	i	nt	nt	nt
Oc1ccc(Nc2nc(N3CCCC3)c3ccccc3n2)cc1	i	i	i	-7.5*	i	i	64%*	i	i
CN(C)CCN(Cc1ccccc1)C(=O)[C@H](Cc1ccccc1)N1C(=O)c2ccccc2C1=O	i	i	i	-6*	i	i	i	i	i
CNCCCCOc1ccccc1Cc1ccccc1	i	i	nt	-8.8*	i	i	i	i	30%*
CC(C)(C)c1cc(Cl)ccc1OCCOCCN1CCCC1	i	i	i	-9.6*	i	i	58%*	i	9.2%*
CCOc1cc(/C=N/N=C(N)N)ccc1OCc1ccc(Cl)cc1	i	i	i	-16*	i	i	60%*	i	i
CC(=O)OC1=C(C#N)Cn2ccc3cccc1c32	i	i	nt	-6.7*	i	i	i	i	i
CCOc1ccc(NS(=O)(=O)c2c(C)nc3sc(CC)nn3c2=O)cc1	i	i	i	nt	i	nt	nt	nt	nt
O=C(c1cc(COc2ccc3c(c2)CCCC3)on1)N1CCCC1	i	i	i	4.1	i	nt	i	i	i
C=CCc1ccc(OCC(O)CN2CCc3ccccc3C2)c(OC)c1 (stereo not drawn)	i	i	i	-5.8*	i	i	56%*	i	25%*
O=C1CCCCC1(c1ccccc1)c1ccccc1	nt	nt	i	nt	nt	nt	nt	nt	nt
NC(=O)C1=C[C@@H](C2CCCCC2)C[C@@H](OCc2ccc(CO)cc2)O1	i	i	i	-7.7*	i	i	i	i	26%*
COc1ccc(C2=NN(CC(=O)Nc3cc(C)ccc3C)C(=O)CC2)cc1	i	i	i	-2.5	i	i	nt	nt	nt
O=C(CSc1n[nH]c(-c2ccccc2F)n1)Nc1cc(F)ccc1F	nt	nt	i	nt	nt	nt	nt	nt	nt
CCn1c(CNc2ccc(Cl)cc2)nnc1SCc1ccccc1	i	i	i	-6.2*	i	i	i	i	i
SMILES	TMEM16A inh	CHT block	ANO1 activ	Kir21 inh	CHT PAM	Rce1 inh	hERG ctr	KCNK9 inh	Kir2-1 patch inh
Cc1ccc(C(=O)NNC(=S)NC(=O)c2ccccc2)cc1	100*	i	i	2.6	i	i	i	i	i
CCn1c(Sc2ccc(N)cc2Cl)nc2ccccc21	i	i	i	-6.3*	i	i	i	i	21%*
CC(C)NC(=O)CN1CCC(c2nc3ccccc3[nH]2)CC1	i	i	i	-0.93	i	i	nt	nt	nt
O=C1CN(S(=O)(=O)c2cccc(Cl)c2Cl)c2ccccc2N1	i	i	i	-5.7*	i	i	i	i	i
CC1CN(C(=O)CCC(=O)NCCCN2CCN(Cc3ccccc3)CC2)c2cc(Cl)ccc2O1 (stereo not drawn)	i	i	i	-6.3*	i	i	64%*	i	9.3%*
CCC1CCCCN1C(=S)NC(=O)c1cccc([N+](=O)[O-])c1 (stereo not drawn)	i	i	i	2.7	i	i	i	i	i
Cc1noc(NS(=O)(=O)c2ccc(NC(=O)c3cc(=O)c4ccccc4o3)cc2)c1C	i	i	i	-0.32	i	i	nt	nt	nt
COC(=O)c1cc([N+](=O)[O-])c(-n2cncn2)c([N+](=O)[O-])c1	nt	nt	i	-7.7*	nt	i	i	i	i
CCOc1ccc(S(=O)(=O)N2CCC(C(=O)NCc3ccco3)CC2)cc1C	i	i	i	0.14	i	i	nt	nt	nt
O=C(CSCC(=O)N1CCCCC1)OCC(=O)c1c[nH]c2ccccc12	i	i	i	-2	i	i	nt	nt	nt
O=C(Nc1nc2c(Cl)cccc2s1)C1CC1	i	i	i	1.2	i	i	nt	nt	nt
CCC(=O)OCc1c(C(F)(F)F)nn(C)c1Sc1ccc(F)cc1	i	i	i	-8.4*	i	i	i	i	31%*
Cc1ccnc(NC(=O)c2cc(S(=O)(=O)NCc3ccccc3)ccc2C)c1	nt	nt	i	nt	nt	nt	nt	nt	nt
CN1CCN(c2cc(-c3ccccc3)nc3cc(-c4ccc(F)cc4)nn23)CC1	i	i	i	-1.8	i	i	nt	nt	nt
Cc1cc(OC(C)C(=O)NCCN2CCOCC2)c2c(C)cc(=O)oc2c1 (stereo not drawn)	i	i	i	0.23	i	i	nt	nt	nt
